# Screens as filed in PubChem.
# AmpC inh no detg – qHTS Inhibitors of AmpC Beta-Lactamase (assay without detergent). P00811. AmpC nitrocefin hydrolysis, absorbance 480 nm, 0.0001% Triton. Potency, µM (titrated, usually from 57.1 µM), inactives show at the top dose activity change, negative = inhibition, hits mostly inhibitors. 0.52% of 330,000 active;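 further: plate controls were no compound for no effect and no enzyme for full effect; nearly all actives have a fitted effect of over 20% in size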
# Target sequence (P00811 whole entry, looked up): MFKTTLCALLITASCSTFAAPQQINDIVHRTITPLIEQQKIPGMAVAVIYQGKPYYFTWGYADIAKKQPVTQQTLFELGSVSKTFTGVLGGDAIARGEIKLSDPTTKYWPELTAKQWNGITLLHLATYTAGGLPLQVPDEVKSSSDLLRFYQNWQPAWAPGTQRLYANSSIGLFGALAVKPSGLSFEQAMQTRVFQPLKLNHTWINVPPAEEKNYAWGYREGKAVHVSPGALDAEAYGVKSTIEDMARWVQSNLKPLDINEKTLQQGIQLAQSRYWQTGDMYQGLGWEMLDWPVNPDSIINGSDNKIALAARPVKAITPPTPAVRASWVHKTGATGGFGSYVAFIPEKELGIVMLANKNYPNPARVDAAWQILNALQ
#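 AmpC (5.3 nM in the dispensed reagent) in 20 mM phosphate pH 7.0 with 0.01% (detergent screen) or 0.0001% Triton X-100 was preincubated with compounds for 15 min at room temperature. Nitrocefin was then added from an 800 uM solution, and hydrolysis was followed at 480 nm.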
# Sm TGR inh – qHTS Assay for the Inhibitors of Schistosoma Mansoni Peroxiredoxins; Schistosoma mansoni thioredoxin glutathione reductase (TGR), Q962Y6; purified TGR, DTNB reduction, TNB absorbance 405 nm; Potency, µM (highest dose often 114 µM), for inactives: at the top dose activity change, negative = inhibition, usual class: inhibitors; 3% of 360,000 active; AID 485364, 2010; further: nearly all actives have a fitted effect of over 60% in size
#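 TGR 20 nM + NADPH 100 uM (dispensed conc.), cpd preinc 15 min RT; start with NADPH (500 uM addition) then DTNB (15 mM addition). Kinetic TNB absorbance, 405 nm filter. Four-parameter Hill fit across titration.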
# AmpC inh detg – qHTS Inhibitors of AmpC Beta-Lactamase (assay with detergent); P00811; AmpC hydrolysis of nitrocefin, absorbance 480 nm, 0.01% Triton; Potency, µM (series often up to 114 µM), inactives show at the top dose activity change, negative = inhibition, actives largely listed as inhibitors; 0.041% of 370,000 active; AID 485294, 2010;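 further: 0% = no-compound wells and -100% = no-enzyme wells; nearly all actives have a fitted effect of over 25% in size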
#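 20 mM phosphate pH 7.0 + 0.01% (detergent screen) or 0.0001% Triton X-100; 5.3 nM AmpC reagent; cpd preinc 15 min RT; nitrocefin (800 uM stock) to start; A480 q20 s × 4 min; Activity was normalised to no-enzyme and no-compound control wells.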
# Active calls of the source: *; ? = inconclusive; nt = not tested or not shown; [ ] = dose if it differs, or a comment. Only some compounds are listed: those with a hit (about 3.3% of all), similar ones and a draw of the others. The call rests on the fitted dose curve; in most records, active means well fitted curve in the direction sought with a large enough effect; inconclusive means small, poorly fitted or top-dose-only effect, or another doubt; inactive means no such curve, though single readings can be large; an effect the other way counts as inactive or inconclusive. Unless noted, on the % scale 0 is the no-effect control and ±100 the full control effect; potency means the concentration at half of the fitted maximal effect.
SMILES,AmpC inh no detg,Sm TGR inh,AmpC inh detg
Cc1ccc(OCC(=O)N/N=C2\CC(=O)CC(C)(C)C2)c(Br)c1,-3.9%,-19.9%,?
Cc1ccc(NC(=O)C2CCCN(c3nc4ccccc4s3)C2)c(C)c1 (configuration not stated),nt,13.6%,16.9%
NC(N)=Nc1ccc2[nH]c3c(c2c1)C[C@@]1(O)[C@H]2Cc4ccc(O)c5c4[C@@]1(CCN2CC1CC1)C3O5 (some centres not stated),-7.0%,nt,nt
Cc1cccc(Cn2c(N(C)CCO)nc3c2c(=O)[nH]c(=O)n3C)c1,11.2µM*,5.8%,?
CCc1ccc(NC(=O)c2ccc3c(O)c(S(=O)(=O)c4ccc(Cl)cc4)c(=O)[nH]c3c2)cc1,nt,-1.1%,17.1%
O=C(Nc1ccc(NC(=O)C2CCCCC2)nc1)c1cccc(F)c1,-35.9%,0.9%,-14.3%
O=c1c(-c2ccco2)[n+]([O-])c2ccccc2n1OCc1ccccc1F,-23.8%,?,-4.0%
Cn1c(=O)oc2cc(S(=O)(=O)NCc3ccco3)ccc21,-17.0%,?,-6.9%
O=C(CSc1nc2nc(-c3cccs3)cc(C(F)(F)F)c2c(=O)[nH]1)Nc1c(F)c(F)c(F)c(F)c1F,-30.8%,5.7%,-5.2%
CCN(CC)S(=O)(=O)c1ccc(O)c(NC(=O)c2ccc(N3CCOCC3)c([N+](=O)[O-])c2)c1,20µM*,1.4%,0.8%
CCOC(=O)c1sc(N(Cc2ccccc2)C(=O)CCl)nc1C,-3.2%,25.1µM*,-2.5%
COc1ccc(-n2c(=O)c(CCC(=O)N3CCC(C)CC3)nc3ccccc32)cc1,101.6%,-1.8%,6.2%
CC(C)C(NC(=O)c1ccc(Cl)cc1Cl)C(=O)N1CCN(S(=O)(=O)c2ccccc2)CC1 (configuration not stated),40.2%,nt,nt
O=c1[nH]c(=O)n(-c2ccccc2)c2c1C(C(F)(F)F)(C(F)(F)F)N=C(C1CCCCC1)N2,-24.0%,5.9%,-6.3%
CC1CCN(C(=O)CSc2nnc(CNC(=O)c3ccc(S(=O)(=O)N(C)C)cc3)o2)CC1,3.6%,0.8%,-2.6%
COc1cccc(-c2nnc(SCC(=O)NCc3ccc4c(c3)OCO4)n2Cc2ccco2)c1,-17.7%,44.7µM*,-9.9%
CCOC(=O)C1=C(c2ccccc2)OC(N)=C(C#N)C1c1ccc(Br)s1 (configuration not stated),-30.5%,39.8µM*,-8.7%
CC(NCC(=O)NC(=O)NC1CCCC1)c1ccc(Cl)cc1Cl (configuration not stated),?,-2.5%,-14.6%
COc1ccccc1NC(=O)CN1CCC(n2nnc3cc(F)ccc32)CC1,28.6%,-3.0%,?
COc1ccc(N=Cc2ccc(CNS(=O)(=O)c3ccc(Cl)cc3)o2)cc1,-17.5%,0.0%,1.6%
Cc1cc(C)nc(-n2nc(C)c3c2N(Cc2ccccc2C)C(=O)CC3c2ccc(Cl)cc2)n1 (configuration not stated),nt,3.4%,22.6%
COC(=O)[C@H](CC(C)C)NCc1cccc(CN[C@@H](CC(C)C)C(=O)OC)c1,160.1%,8.6%,-1.3%
CCCc1nnc(NC(=O)C2CCN(C(=O)C3CC(=O)N(c4ccc(C)cc4)C3)CC2)s1 (configuration not stated),118.5%,-9.9%,-4.4%
COc1ccc(/C=C(/C(=O)c2cccs2)N2C=CC=CC2=C(C#N)C#N)cc1,-24.7%,0.282µM*,-10.6%
O=C(CC1Oc2ccccc2NC1=O)NCc1ccccc1 (configuration not stated),-11.0%,0.0%,-16.9%
SMILES,AmpC inh no detg,Sm TGR inh,AmpC inh detg
COc1ccccc1COn1c(=O)c(-c2ccco2)[n+]([O-])c2ccccc21,-42.0%,14.1µM*,1.1%
CCN(CC)S(=O)(=O)c1ccc2c(c1)N(CC(=O)NCc1ccc(F)cc1)C(=O)CO2,nt,7.9%,15.0%
O=C(Nc1cc(SCC(O)CO)cc([N+](=O)[O-])c1)c1ccc(-n2cnnn2)cc1 (configuration not stated),-23.8%,nt,3.3%
COc1ccc(/C=C/C(=O)NCc2ccccn2)cc1,-9.8%,4.6%,-8.7%
CCc1ccc(-c2nc(CS(=O)CC(=O)NCCc3ccc(C)cc3)c(C)o2)cc1 (configuration not stated),nt,22.4µM*,5.0%
Cc1c(/C=N/Nc2ccc(F)cc2)c(O)n(C)c(=O)c1C#N,-15.1%,25.1µM*,6.3%
Cc1ccc(S(=O)(=O)N[C@@H](Cc2ccccc2)C(=O)CCl)cc1,-25.4%,11.2µM*,-8.9%
OC1(C#CCN2CCCC2)CCCCC1,-13.8%,-10.3%,?
COc1ccc(CC(=O)NCCc2csc(-c3cccc(C)c3)n2)cc1,nt,9.1%,-1.3%
COc1cccc(CNC(=O)c2ccc(-c3nc(CS(=O)(=O)c4ccccc4)c(C)o3)cc2)c1,nt,28.2µM*,1.1%
CC(C)CCNC(=O)CN1C(=O)CN=C(c2ccccc2)c2ccccc21,-14.4%,7.0%,2.5%
COc1ccc(C(=O)NC(=S)Nc2ccc(S(=O)(=O)Nc3cc(OC)nc(OC)n3)cc2)cc1,-43.7%,14.1µM*,-1.9%
N/C(=N\OC(=O)c1ccc(Cl)cc1Cl)c1ccc(Cl)cc1,-26.1%,-2.3%,-6.3%
O=C(NNS(=O)(=O)c1ccccc1)c1cccc(F)c1,250.0%,56.2µM*,-14.8%
COC(=O)c1ccccc1SC1CC(=O)N(c2ccccc2)C1=O (configuration not stated),-12.8%,50.1µM*,-11.3%
O=C(NCCS(=O)(=O)NCc1ccc2c(c1)OCO2)c1ccccc1,-7.1%,6.0%,?
Cc1ccc(N/C=C/c2onc(C)c2[N+](=O)[O-])cc1,-6.2%,4.2%,-8.0%
COc1cccc(NC(=O)CN(C)C(=O)c2oc3c(ccc4ccccc43)c2C)c1,30.7%,-3.7%,?
CN1C(=O)/C(=C/C=C/c2ccco2)C(=O)NC1=S,-26.4%,?,2.7%
Cc1ccc(-c2nnc(-c3ccccc3)c(-c3ccccc3)n2)cc1,-27.1%,-8.8%,-11.4%
COCCNC(=O)/C(C#N)=C\c1ccc(CNS(=O)(=O)c2ccc(C)cc2)o1,7.8%,nt,-2.3%
O=C(CSc1nnc(-c2cccnc2)n1Cc1ccccc1)NCc1ccco1,38.7%,12.6µM*,?
COc1ccccc1C(CC(=O)Nc1nccs1)c1ccco1 (configuration not stated),-45.3%,50.1µM*,?
CSCCC(NC(=O)c1ccco1)C(=O)NCCc1ccc(Cl)cc1 (configuration not stated),-5.1%,nt,nt
CCN1C(=O)CC(Sc2ccccc2C(=O)O)C1=O (configuration not stated),-15.8%,?,2.3%
O=C1NC(=O)N(Cc2ccccc2)C(=O)/C1=C\C=C\c1ccco1,-29.7%,10µM*,3.0%
CN(Cc1c(C(=O)N/N=C/c2cccc(Cl)c2)nnn1-c1nonc1N)c1ccccc1,14.1µM*,-1.5%,4.7%
CC(=O)N1CCN(c2ccc(Nc3ncnc4c3oc3ccccc34)cc2)CC1,103.7%,0.0%,-9.5%
COC(=O)c1c(C(=O)OC)c(-c2ccc(OC)cc2)n2c1CS(=O)(=O)C2,-12.8%,50.1µM*,4.2%
